Bioassay records deposited in PubChem by several laboratories.
ugtP null kill – growth inhibition of S. aureus ugtP deletion strain; S. aureus RN4220 ugtP deletion, OD600 growth, 16 h; growth inhibition, % (no concentration beside the values); 0.54% of 330,000 active; AID 1259309; in the data active = growth inhibition above about 68%;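 note: plate controls were untreated wells for no effect and antibiotic for full effect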
BJeLR viability – BJeLR cell viability loss | 0.17% of 300,000 active | BJeLR (HRASV12) viability, CellTiter-Glo ATP luminescence, 48 h | inhibition, % (no concentration beside the values); in the data active = inhibition above about 50%
RN4220 kill – kills Staphylococcus aureus RN4220; S. aureus RN4220 growth, OD600, 16 h; 0.33% of 330,000 active; AID 1259311; inhibition, % (test concentration not listed); in the data active = inhibition above about 85%;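 note: plate controls were untreated cells for no effect and reference antibiotic for full effect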
MazF activator – activators of E. coli MazEF toxin-antitoxin RNase; 0.32% of 350,000 active; FAM/BHQ RNA-DNA oligo cleavage fluorescence, 5 h; AID 504720; activation, % at 20 µM; in the data active = activation above about 50%
Target sequence (P0AE70 whole entry, looked up): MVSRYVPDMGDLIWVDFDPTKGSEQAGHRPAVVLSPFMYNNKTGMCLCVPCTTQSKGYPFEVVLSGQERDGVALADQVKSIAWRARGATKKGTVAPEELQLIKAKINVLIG
PriA SSB inh – inhibitors of Klebsiella pneumoniae PriA binding to SSB C-terminal tail | AlphaScreen SSBct-PriA binding, biotinylated peptide | inhibition, % at 33 µM | 0.6% of 430,000 active; in the data active = inhibition mostly above about 37%, no sharp cut-off; inactive = mostly below about 20%;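 note: plate controls were negative control peptide for no effect and reference peptide for full effect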
The depositor's hits bear a star; i = inactive; / = not tested or not shown; + = active, no number. This is a sample that favours compounds with a hit; in the whole collection about 1.2% have one here.

SMILES	ugtP null kill	BJeLR viability	RN4220 kill	MazF activator	PriA SSB inh
CCCN1CCCc2cc(CCNC(=O)COc3ccc(F)cc3)ccc21	/	/	/	/	78*
CN1/C(=C\C(=S)NC(=O)c2ccccc2Cl)C(C)(C)c2ccccc21	-3	-8	5	10	17
Cc1ccc(NC(=O)c2ccccc2NC(=O)C2COc3ccccc3O2)c(C(=O)c2ccccc2)c1 (stereo unspecified)	/	/	/	/	61*
O=C1C=C(O)CC(c2cccs2)C1 (stereo unspecified)	8	/	4	-1	-9
O=[N+]([O-])c1nn(-c2ccccc2)n(O)c1=NC1CCN(Cc2ccccc2)CC1	12	-5	29	7	-5
COc1cc2c(=O)n(CC3CCCO3)c(=O)n(CC(=O)Nc3ccc(F)cc3F)c2cc1OC (stereo unspecified)	-2	-12	1	-2	104*
O=C1C=C(c2ccccc2)CC(c2cccs2)C1n1cnc([N+](=O)[O-])c1 (stereo unspecified)	-4	2	0	5	15
COc1ccccc1OCC(=O)NN=CC=Cc1ccc([N+](=O)[O-])o1	100*	/	101*	/	/
O=C(CSc1nc2ccccc2c(=O)[nH]1)c1ccccc1	-1	-16	6	6	7
COc1ccc(NC(=O)CC(C(=O)O)N2CCCCC2)cc1 (stereo unspecified)	1	-25	5	12	-1
CC1(C)Cc2ccccc2-c2nnc(SCC(=O)Nc3nc4ccccc4s3)n21	98*	5	88*	-3	-8
Cc1ccc(CCNS(=O)(=O)c2ccc3c(c2)C(C)(C)C(=O)N3C)cc1	-5	-2	6	1	-11
Cn1c(O)c(N=Nc2ccccc2)c2ccccc21	27	7	1	-7	2
Cc1ccc(S(=O)(=O)NN2C(=O)/C(=C/c3ccc(F)cc3)SC2=S)cc1	89*	-2	85*	-3	-8
CCn1cc(C(=O)O)c(=O)c2cc(F)c(N3CCN(C(=S)NC(=O)c4cccc(C)c4)CC3)cc21	39	7	43	4	-4
COC[C@@](C)(O)CNC(=O)c1cc(-c2cc(OC)ccc2OC)nn1C	/	/	/	/	-21
COc1ccc(C2CC(c3ccc(Cl)cc3)=NN2c2ccc(S(N)(=O)=O)cc2)cc1 (stereo unspecified)	40	/	94*	-6	-4
Cc1nn(Cc2ccc(Cl)cc2)c(C)c1N	-1	0	3	2	5
Cc1ccc(S(=O)(=O)NN)c(C)c1N1CCCC1=O	-1	-4	-1	165*	4
Cc1cc(C)cc(N=c2c([N+](=O)[O-])nn(-c3cccc(Cl)c3)n2O)c1	84	4	88*	7	36
COC(=O)c1ccc(COC(=O)CNC(=O)CNC(=O)c2ccc(C)cc2)cc1	6	4	0	-1	4
CCC(C)C(NC(N)=O)C(=O)Nc1ccc(S(=O)(=O)Nc2ccc(OC)cc2)cc1 (stereo unspecified)	-2	3	2	6	-8
COc1cc(SC)ccc1C(=O)Nc1nc2ccccc2[nH]1	/	121*	/	7	5
Cc1ccc2oc(C(=O)N(Cc3ccc(N(C)C)cc3)C3CCS(=O)(=O)C3)c(C)c2c1 (stereo unspecified)	5	-23	3	-3	43*
Cc1cc(OC(=O)c2ccccc2[N+](=O)[O-])c([N+](=O)[O-])c(=O)[nH]1	6	-3	4	8	99*
SMILES	ugtP null kill	BJeLR viability	RN4220 kill	MazF activator	PriA SSB inh
COc1ccc(-c2csc(SCC(=O)N3CCN(c4cccc(Cl)c4)CC3)n2)cc1	/	/	/	/	-9
CCn1nc(C)cc1C(=O)Nc1sc(-c2ccccc2)cc1C(N)=O	/	/	/	/	-23
CCCN1CCCc2cc(CCNS(=O)(=O)CC(C)C)ccc21	/	/	/	/	74*
CC(C)CCN1C(=O)c2ccc(C(=O)Nc3ccc(Br)cc3C(=O)O)cc2C1=O	100*	4	98*	5	-2
O=c1[nH]c(-c2ccccn2)nc2sc(-c3ccccc3)cc12	100*	41	100*	8	-13
Cc1cc(NC(=O)/C(C#N)=C/c2ccc(-c3cccc(C(F)(F)F)c3)o2)n(-c2ccccc2)n1	2	-2	7	-7	-2
CCC1CCCCN1S(=O)(=O)c1ccc(C(=O)Nc2nnc(-c3cccs3)o2)cc1 (stereo unspecified)	99*	/	95*	-1	2
Cc1ccc(Cl)c2c(N=Nc3ccccc3)c(O)[nH]c12	3	1	0	+	-13
CCC[C@@H](CN1CCC[C@H]1CN1C(N)=NC[C@@H]1Cc1ccccc1)N1C[C@@H](Cc2ccccc2)N(CCCC2CCCC2)C1=N	/	/	/	-4	12
Oc1cc(-c2ccncc2)cc2cccnc12	95*	/	101*	3	55*
COc1ccc(C)c2sc(NC(=O)C3=COCCO3)nc12	-4	7	15	/	-10
Cc1c(C(=O)N(C)C)sc2nc(-c3ccccn3)[nH]c(=O)c12	-2	-6	10	4	47*
CCOc1ccc2nc3cc(NCc4ccc(OC)cc4)ccc3c(N)c2c1	100*	7	101*	-89	-5
CN1CCN(c2ccc(Cl)cc2NC(=O)c2nn(-c3ccccc3)c(=O)c3ccccc23)CC1	-11	0	1	46	-9
COc1ccc(NC(=O)NN2CCN(C)CC2)cc1OC	0	-11	1	-1	-6
CCCOc1cccc(C(=O)NC(=S)Nc2ccc(N3CCN(C)CC3)cc2)c1	95*	-1	9	10	20
CCN1c2ccccc2NC2N=C(OC)C(c3ccccc3)C21 (stereo unspecified)	2	-19	3	6	54*
COC(=O)Nc1ccc(S(=O)(=O)Nc2ccc(C(=O)O)cc2)cc1	7	13	6	12	-3
CNC(=O)C(=O)NCC1OCCN1S(=O)(=O)c1ccc([N+](=O)[O-])cc1 (stereo unspecified)	2	-11	7	-10	-11
COc1ccc(NC(=O)C[C@H]2C(=O)N(Cc3ccccc3)C[C@@H]2Cc2ccccc2)cc1	/	/	/	-1	/
COCCCNC(=O)C1CCCN(S(=O)(=O)c2cccc3nsnc23)C1 (stereo unspecified)	-1	3	-2	-1	10
CCC(C)C1CN(C(C)CN2CCCC2CN2C(N)=NCC2Cc2ccccc2)C(=N)N1CCCC1CCCC1 (stereo unspecified)	100*	/	100*	/	/
COc1cccc(NC(=S)NN=C2CC(C)(C)Oc3ccc(O)cc32)c1	13	/	0	/	40*
CCn1c(SCC(=O)Nc2nc(-c3ccc(C)cc3)cs2)nnc1-c1ccccc1	4	-7	-9	3	-16
COC1=C(c2ccccc2)C(=O)c2ccccc2C1=O	57	/	57	-12	-14
SMILES	ugtP null kill	BJeLR viability	RN4220 kill	MazF activator	PriA SSB inh
O=c1c2ccccc2c(C=NCc2ccccn2)c(O)n1-c1ccccc1	5	-10	4	162*	-3
Oc1c(I)cc(Cl)c2cccnc12	100*	9	99*	-8	9
C=C1CCN(c2ccc(C(=O)NCCC)cc2[N+](=O)[O-])CC1	1	3	4	1	13
CCn1cc(C(=O)O)c(=O)c2cc(F)c(N3CCN(C(=S)NC(=O)c4ccccc4F)CC3)cc21	99*	-1	99*	6	-20
Nc1nc(-c2ccccc2)c(-c2ccccc2)s1	35	-1	-1	-6	14
CCCCN(C)S(=O)(=O)c1ccc(C(=O)Nc2nc3c(CC)cccc3s2)cc1	/	/	/	/	-32
CCc1nnc(NC(=O)CSc2ncnc3scc(-c4ccc(C)cc4)c23)s1	1	3	4	86*	-6
COc1ccc(CN2CCN(C(C)C(=O)NC(C)c3ccc(F)cc3)CC2)cc1F (stereo unspecified)	3	-2	8	4	-14
O=C(C1=C(c2ccccc2)C(=O)c2ccccc2C1=O)c1ccccc1	96*	32	97*	4	11
CC(C)=NNc1nc2ccccc2[nH]1	/	/	/	/	69*
CC1CCN(c2ccc3c(c2)S(=O)(=O)c2cccc(C(=O)NC[C@@H]4CCCO4)c2C3=O)CC1	/	/	/	-42	1
